The campaign covered roughly 320,000 compounds. About 2,100 (0.66%) were called active. Inconclusive results (about 53%) are left out. This is one part of a sample in which actives are shown more often than they occur. Calls come from the whole dose curve; as a rule, active = well fitted inhibition curve with a large enough effect in the signal ratio, with a control signal flat (not every such curve was filed as active); inconclusive = small, poorly fitted or top-dose-only effect, or effect the other way, or a change in a side signal; inactive = flat fitted curve, though single readings scatter; the % refers to the signal ratio.

The source of these data is PubChem BioAssay AID2685 (National Center for Advancing Translational Sciences (NCATS), 2010).
Potency is the fitted concentration of half-maximal effect.

The assay is described as follows: qHTS Assay for Lipid Storage Modulators in Drosophila S3 Cells.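 For cell number change: cells counted by Cell Tracker Red CMTPX staining in the red channel.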 For lipid storage change, negative = inhibition: % is set by controls: 0 for no effect and ±100 for the full control effect. Particulars: BODIPY lipid droplet fluorescence, 18-24 h, cells fed with added oleic acid; cell number change: measured here: cell count max response; series mostly up to 46.1 µM; lipid storage change, negative = inhibition: at the top concentration. The procedure, abridged: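 Drosophila S3 cells loaded with oleic acid (400 uM, as added) and compounds at several concentrations; lipid droplets imaged by 488-nm laser-scanning cytometry, 500–530 nm intensity and object ratio to cell channel. Percent activity normalized to 20 uM Triacsin C.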
In the case of `O=[N+]([O-])c1cccc(/C=N/Nc2nc(NCc3ccccc3)nc(N3CCOCC3)n2)c1O`, the “lipid storage change, negative = inhibition” value was -7.86% (inactive) and the cell number change is 0.539%.
Regarding `COc1ccc(C(c2c(NC(=O)c3ccco3)sc(C)c2C)N2CCOCC2)cc1OC` (configuration not stated), the “lipid storage change, negative = inhibition” value was 8.2% (inactive) and the cell number change came to -1.23%.
On the same counts, the results for `CCOC(=O)CSc1nnc(-c2ccc3ncccc3c2)n1C` are 19.8% (inactive) and -5.02%.
Regarding `COc1ccccc1N1CCN(CC(C)N(C(=O)C2CCCCC2)c2ccccn2)CC1` (configuration not stated), the “lipid storage change, negative = inhibition” value was 12.2% (inactive) and the cell number change was 9.42%.
On the same counts, the results for `CCN(CC)N=Nc1ccc(S(N)(=O)=O)cc1` are 14.8% (inactive) and -10.8%.
In the same order, the values of `CCCn1c(SCC(=O)Nc2nnc(C)s2)nnc1-c1ccoc1C` are 9.42% (inactive) and -14%.
On the same counts, the results for `CNC(=O)c1ccccc1S(=O)(=O)c1ccccc1C#N` are 4.63% (inactive) and -5.1%.
As to `COC(=O)c1cc2c(N)c(C(=O)c3ccccc3)sc2nc1C(OC)OC`, the “lipid storage change, negative = inhibition” value is 6.49% (inactive) and the cell number change amounted to -8.65%.
On to `COc1ccc(OC)c(CNC(=O)C2CCCN(c3ncnc4c3nc3n4CCCCC3)C2)c1` (configuration not stated), for which the Potency is 2.31 µM (active) and the cell number change is -11.8%.
For the compound `CC(=O)c1ccc(NC(=S)NC(=O)/C=C/c2ccco2)cc1`, the “lipid storage change, negative = inhibition” value was 9.91% (inactive) and the cell number change was -2.35%.
Take `Cc1cc(C)cc(NC(=O)C(=S)NCc2ccccc2)c1`: the “lipid storage change, negative = inhibition” value is -0.376% (inactive) and the cell number change came out at 9.48%.
Turning to `COc1cccc(NC(=S)Nc2cc(C(=O)O)ccc2N2CC3CC(C2)c2cccc(=O)n2C3)c1` (configuration not stated), the “lipid storage change, negative = inhibition” value was -0.148% (inactive) and the cell number change was -20.1%.
Regarding `CSc1nnc(N2C(=O)C(O)=C(C(=O)c3ccco3)C2c2cccc(Cl)c2)s1` (configuration not stated), the “lipid storage change, negative = inhibition” value is -16.9% (inactive).
For `Cn1nnnc1SCCNCc1ccccc1OCc1ccccc1`, the “lipid storage change, negative = inhibition” value is -2.39% (inactive) and the cell number change is 16.4%.
Take `O=C(CN1CCN(Cc2ccccc2Cl)CC1)N/N=C/C=C\c1ccccc1[N+](=O)[O-]`: the result was inactive and the cell number change was determined as 0.435%.
As to `CCCCSc1nc(O)c(C2OC(=O)c3c2ccc(OC)c3OC)c(=O)n1-c1ccccc1` (configuration not stated), the “lipid storage change, negative = inhibition” value was 4.27% (inactive) and the cell number change is 0.549%.
For the compound `COc1cccc(CC(NC(C)=O)C(=O)NC2CCN(C(=O)Nc3ccc(C)cc3)CC2)c1` (configuration not stated), the “lipid storage change, negative = inhibition” value was -17.2% (inactive) and the cell number change was -3.63%.
On to `O=C(Nc1ccc(N2CCOCC2)cc1)C1CC(=O)N(c2ccc(F)cc2)C1` (configuration not stated), for which the compound was classed as inactive and the cell number change was 18.8%.
Take `Cc1nn(-c2ccccc2)c(C)c1S(=O)(=O)O`: the “lipid storage change, negative = inhibition” value was 28.4% (inactive) and the cell number change was -1.62%.
Regarding `O=Cc1c(Cl)nc2ccccn12`, the “lipid storage change, negative = inhibition” value is -10.1% (inactive) and the cell number change was -2.46%.
In the same order, the values of `COc1ccc(C(C)=O)cc1CSc1nnc(SCc2cc(C(C)=O)ccc2OC)s1` are 12.7% (inactive) and 7.73%.
For the compound `COCCCn1c(=NC(C)=O)c(C#N)cc2c(=O)n3cccc(C)c3nc21`, the “lipid storage change, negative = inhibition” value was 10.7% (inactive) and the cell number change was found to be 0.683%.
Turning to `COc1ccc(S(=O)(=O)c2c(O)c3ccc(C(=O)Nc4ccccc4)cc3[nH]c2=O)cc1`, the “lipid storage change, negative = inhibition” value was 26.4% (inactive) and the cell number change is 23%.
In the same order, the values of `O=C(CNC(=O)c1cccc(-n2cnnn2)c1)Nc1ccc(F)c(F)c1` are 4.76% (inactive) and 0.376%.
With `CC(=O)N(Cc1ccco1)C1(C(=O)NC2CCCC2)CCCCC1`, the Potency was 14.6 µM (active) and the cell number change is 3.24%.
In the same order, the values of `Cc1ccccc1NC(=O)c1cccc(C(=O)Nc2ccccc2C)n1` are 8.2 µM (active) and -25.7%.
On the same counts, the results for `O=C(NCc1ccco1)C1CCCN1C(=O)Nc1ccc(Br)cc1` (configuration not stated) are 7.31 µM (active) and 13.3%.
Regarding `O=S(=O)(Nc1ccc(N2CCCCC2)cc1)c1ccccc1F`, the “lipid storage change, negative = inhibition” value is -8.36% (inactive) and the cell number change is -15.7%.
Turning to `CCSc1nc(-c2ccccc2)nc(C(Cl)Cl)n1`, the Potency is 5.17 µM (active) and the cell number change was -6.95%.
As to `Nc1ccc(-n2nnnc2CN2CCOCC2)cc1`, the “lipid storage change, negative = inhibition” value was 10.8% (inactive) and the cell number change was 0.0095%.
With `Cc1cc(C)cc(Nc2cnn(C34CC5CC(CC(CC(=O)O)(C5)C3)C4)c(=O)c2Cl)c1`, the Potency was 18.4 µM (active) and the cell number change was found to be -2.34%.
In the case of `CCCS(=O)(=O)N1CCCC(C(=O)NCCc2ccccc2)C1` (configuration not stated), the compound was called inactive and the cell number change was 1.16%.
Regarding `CCN(CC(=O)NCc1ccc(F)cc1)C(=O)c1ccc(COc2ccccc2)cc1`, the “lipid storage change, negative = inhibition” value was 7.05% (inactive) and the cell number change came to 2.25%.
As to `CCCc1ccc2oc(C(=O)N3CCN(CC(=O)NC(C)C)CC3)c(C)c2c1`, the Potency was 4.11 µM (active) and the cell number change is -11.6%.
For the compound `CCCCn1c(SCC(=O)N(C)C)nnc1-c1ccncc1`, the “lipid storage change, negative = inhibition” value was 11.4% (inactive) and the cell number change was 9.01%.
Turning to `O=C(c1ccccc1Br)N1CCCC(c2nc(-c3cccs3)no2)C1` (configuration not stated), the result was inactive.
For the compound `Cn1cc(CN2CCCC(CNC(=O)c3ccc4c(c3)OCO4)C2)c2ccccc21` (configuration not stated), the “lipid storage change, negative = inhibition” value is 13.4% (inactive) and the cell number change was found to be -1.43%.
In the same order, the values of `COc1cc2c(cc1OC)C1Cc3ccc(OC)c(OC)c3C[N+]1([O-])CC2` (configuration not stated) are 0.646% (inactive) and 8.62%.
With `C[C@@H](NC(=O)c1nc[nH]c1C(=O)N[C@@H](Cc1ccccc1)C(=O)OCc1ccccc1)c1ccccc1`, the “lipid storage change, negative = inhibition” value was -0.678% (inactive) and the cell number change was -24.1%.
Regarding `S=C1NCCOCCOCCOCCOCCN1`, the Potency is 13 µM (active) and the cell number change is 20.5%.
Regarding `CNC(=O)c1ncoc1-c1ccc(Cl)cc1`, the “lipid storage change, negative = inhibition” value was 1.92% (inactive) and the cell number change was 12.8%.
On to `Cc1ccccc1NC(=O)C(=O)Nc1ccccc1C`, for which the compound was classed as inactive and the cell number change was 0.926%.
For `COCc1nnc(NS(=O)(=O)c2c(C)cc(C)cc2C)s1`, the Potency was 18.4 µM (active) and the cell number change is -24.8%.
With `Cc1cc(=O)oc2cc(Oc3ccc(C(N)=O)cc3[N+](=O)[O-])ccc12`, the “lipid storage change, negative = inhibition” value is 0.639% (inactive) and the cell number change came out at 5.31%.
As to `COc1ccccc1CNC(=O)Cn1cccc1C(=O)c1ccccc1C`, the outcome was inactive and the cell number change was determined as -15.2%.
On the same counts, the results for `COc1ccc(/C=C/c2c([N+](=O)[O-])c(=O)n(C)c(=O)n2C)cc1` are “inactive” and -2.6%.
As for `NC1=NCc2ccccc21`, the Potency was 18.4 µM (active) and the cell number change is -13%.
